BAZ2B block: qHTS Assay for Inhibitors of BAZ2B. 360,000 compounds, 4.4% hits. Potency, µM (highest dose often 114 µM), for inactives: at the top dose activity change, negative = inhibition, hits mostly inhibitors. Bromodomain adjacent to zinc finger domain protein 2B (Homo sapiens), Q9UIF8. AlphaScreen BAZ2B-H3K14Ac peptide displacement; note: % is set by controls: 0 for no effect and ±100 for the full control effect; nearly all actives have a fitted effect of over 60% in size
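AlphaScreen displacement: compounds (up to 110uM) incubated 30 min at room temperature with a preformed 50 nM BAZ2B/50 nM biotinylated H3K14Ac peptide complex in PBS pH 7.4 with Tween-20. Donor and acceptor beads at 10 ug/mL final added, 20 min light-protected before reading.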
HP1b binding inh: HTS for Inhibitors of HP1-beta Chromodomain Interactions with Methylated Histone Tails; Chromobox protein homolog 1 (Homo sapiens), P83916; AlphaScreen HP1-beta / biotin-H3K9me3 peptide binding; Potency, µM (top dose mostly 114 µM), inactives show top-dose activity change, negative = inhibition, most hits filed as inhibitors; 390,000 compounds, 0.56% hits; note: nearly all actives have a fitted effect of over 70% in size
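AlphaScreen: HP1-beta (50 nM) preformed 30 min with biotin-H3(1-18)K9me3 peptide (50 nM) in PBS pH 7.4, 0.01% Tween-20. Compound added for 30 min at RT, then streptavidin donor/nickel chelate acceptor beads (10 ug/mL) for 30 min.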
PLK1 PBD block: qHTS for Inhibitors of PLK1-PDB (polo-like kinase 1 - polo-box domain): Primary Screen; Serine/threonine-protein kinase PLK1 (Homo sapiens), P53350; Plk1 PBD binding of FITC phosphopeptide, fluorescence polarization; 360,000 compounds, 2.8% hits; Potency, µM, inactives show max response, negative = inhibition, actives largely listed as inhibitors; note: series mostly up to about 57 µM; % is set by controls: 0 for no effect and ±100 for the full control effect; nearly all actives have a fitted effect of over 65% in size
G9a inh: qHTS Assay for Inhibitors of Histone Lysine Methyltransferase G9a; G9a H3K9 monomethylation, AlphaScreen, 2 h; Histone-lysine N-methyltransferase EHMT2 (Homo sapiens), Q96KQ7; Potency, µM (series often up to 102 µM), without a hit: top-dose activity, negative = inhibition, most hits filed as inhibitors; 350,000 compounds, 8.8% hits; note: % is set by controls: 0 for no effect and ±100 for the full control effect; nearly all actives have a fitted effect of over 75% in size
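Readings reflect AlphaScreen signal from monomethyl-H3K9 antibody detection. HMT at 20 nM; substrate b-H3K9 500 nM; cofactor SAM 20 uM; 2 h RT reaction; compounds tested as titrations in qHTS with 15 min preincubation.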
JMJD2A Tudor inh: qHTS Assay for Inhibitors of JMJD2A-Tudor Domain; 390,000 compounds, 4.4% hits; AlphaScreen JMJD2A-Tudor / H3K4me3 peptide binding; Lysine-specific demethylase 4A (Homo sapiens), O75164; AID 504339, 2011; Potency, µM (series often up to 114 µM), for the others: top-dose activity change, negative = inhibition, most hits filed as inhibitors; note: % is set by controls: 0 for no effect and ±100 for the full control effect; nearly all actives have a fitted effect of over 50% in size
12-LOX inh: Primary qHTS assay for inhibitors of human arachidonate 12S-lipoxygenase (ALOX12): Round 2 | 580,000 compounds, 1.1% hits | Polyunsaturated fatty acid lipoxygenase ALOX12 (Homo sapiens), P18054 | purified 12hLO, xylenol orange hydroperoxide absorbance | Potency, µM (doses to about 108 µM), for the others: top-dose activity change, negative = inhibition, actives largely listed as inhibitors | AID 1671190, 2021; note: % is set by controls: 0 for no effect and ±100 for the full control effect
Target sequence (P18054 whole entry, looked up): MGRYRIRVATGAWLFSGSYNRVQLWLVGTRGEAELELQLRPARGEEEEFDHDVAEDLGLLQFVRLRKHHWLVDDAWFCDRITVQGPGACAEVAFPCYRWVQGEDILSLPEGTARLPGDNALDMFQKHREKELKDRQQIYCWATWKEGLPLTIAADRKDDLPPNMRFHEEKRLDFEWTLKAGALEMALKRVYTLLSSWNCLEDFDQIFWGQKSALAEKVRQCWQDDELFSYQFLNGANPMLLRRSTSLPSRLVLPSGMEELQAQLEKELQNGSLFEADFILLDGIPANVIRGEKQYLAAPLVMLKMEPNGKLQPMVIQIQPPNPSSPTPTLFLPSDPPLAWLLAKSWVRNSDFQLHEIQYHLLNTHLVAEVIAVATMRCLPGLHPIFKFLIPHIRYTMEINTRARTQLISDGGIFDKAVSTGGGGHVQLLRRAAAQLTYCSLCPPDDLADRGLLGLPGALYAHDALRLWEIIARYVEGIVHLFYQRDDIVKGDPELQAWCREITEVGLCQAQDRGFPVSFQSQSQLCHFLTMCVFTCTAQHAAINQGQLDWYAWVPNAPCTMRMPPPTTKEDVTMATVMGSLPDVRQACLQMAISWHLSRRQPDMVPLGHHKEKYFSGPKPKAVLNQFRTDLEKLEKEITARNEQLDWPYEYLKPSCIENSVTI
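Purified human 12hLO at 150 nM in 25 mM Hepes, 0.01% Triton X-100, pH 7.0, preincubated 15 min at room temperature with compound. Reaction started with 40 uM arachidonic acid, 30 min at room temperature. Hydroperoxide measured by Fe-xylenol orange, 573/405 nm absorbance ratio.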
* marks the source's active call; other numbers are inactive results; u = inconclusive; x = not tested or not shown; ! = repeats disagree; [ ] = another dose, or the depositor's remark. Hits are enriched below; roughly 9% of the tested compounds scored in any of these assays. Calls come from the whole dose curve; as a rule, active = well fitted curve in the direction sought with a large enough effect; inconclusive = small, poorly fitted or top-dose-only effect, or another doubt; inactive = no such curve, though single readings can be large; an effect the other way counts as inactive or inconclusive. Potency is the fitted concentration of half-maximal effect.

SMILES	BAZ2B block	HP1b binding inh	PLK1 PBD block	G9a inh	JMJD2A Tudor inh	12-LOX inh
O=C(O)c1nc(NCc2ccccc2)ncc1Cl	-14%	24%	-6%	4%[2.33 µM]	-10%	0%
CC(C)c1ccc(C(=O)Nc2nnc(S(=O)(=O)N3CCOCC3)s2)cc1	-16%	46%	-8%	63%	-6%	0%
O=C(NCc1ccco1)c1csc2c1CCCCC2	-30%	2%	-7%	-9%[12.7 µM]	-18%	1%
COc1ccc(CC(=O)Nc2ccc(S(=O)(=O)NCC3CCCO3)cc2)cc1 (configuration not stated)	7%	-7%	u	10µM*	-13%	u
O=C1c2c(-c3nc(-c4ccsc4)no3)nnn2CCN1Cc1ccccc1	x	x	x	x	x	26%
O=C(/C=C/c1ccco1)N(c1ccccn1)c1ccccn1	22µM*	32µM*	u	13µM*	22µM*	34%
CCCCCCCCNCCS(=O)(=O)NCc1ccccc1	x	72%	-4%	x	3%	-39%
CC1(C)OC(=O)N(CC(=O)Nc2ccccc2)C1(C)O (configuration not stated)	-37%	19%	27µM*	-32%	-35%	-4%
COCCn1c(SCC(=O)c2c(N)n(C)c(=O)n(C)c2=O)nc2ccccc21	-6%	23%	-4%	-1%	-6%	-1%
O=c1nc(Nc2ccc(OCc3ccccc3)cc2)sc2ncccc12	-12%	22%	-8%	50µM*	-16%	0%
COc1cc(OC)c(OC)cc1CN1CCN(Cc2cccn2C)CC1	40µM*	25µM*	-11%	3.5µM*	3.5µM*	u
COCC(=O)Nc1cccc(C(=O)N(Cc2ccsc2)CC(C)C)c1	x	x	x	x	x	2%
CCc1ccc(C2CC(c3ccccc3Cl)Nc3nc(N)nn32)cc1 (configuration not stated)	-13%	31%	-15%	11µM*	-26%	2%[57.4 µM]
CC[C@H](C)[C@@H](CN[C@H](CCCCNC)CNC)NCC1CCCC1	-4%	39%	-5%	u	-26%	21%
Cc1cc(=O)[nH]c(=S)n1-c1ccccc1	8%	38%	1%	u	u	u
O=C(COC(=O)CNC(=O)c1ccccc1F)Nc1ncc(Cl)cc1Cl	u	34%	-16%	18%[12.7 µM]	-12%	40µM*
O=C(/C=C/c1ccco1)NCc1ccc2c(c1)OCO2	-13%	16%	-25%	20µM*	-10%	u
O=C(c1ccc(S(=O)(=O)Nc2cccc(C(F)(F)F)c2)cc1)N1CCC1	-11%	23%	1%	x	-8%	2%
COc1ccc(OC)c(NC(=O)Nc2ccc(CN3CCOCC3)cc2)c1	x	x	x	x	x	42%
O=C1C(Cl)=C(NS(=O)(=O)c2ccc([N+](=O)[O-])cc2)C(=O)c2ccccc21	45µM*	u	u	-154%[59 µM]	u	u
CC1(C)Oc2ccc(C(=O)N3CCCC3)cc2N(CC(=O)NCc2ccccc2)C1=O	13%	17%	-4%	-4%	-3%	-9%
CCOC(=O)c1ccc(NC(=O)c2c(NCc3cc(OC)ccc3OC)sc3c2CCC3)cc1	-13%	29%	x	5µM*	-20%	-29%
CCN1CCN(c2cc(C)c3cc(NC(=S)NCCCN4CCc5ccccc5C4)ccc3n2)CC1	u	-12%	-5%	32µM*	u	0%
Cc1ccc(Nc2ncnc3c2oc2ccccc23)cc1	-31%	18%	-3%	-15%	-21%	7%
CSCC[C@@H](C(=O)NCc1cccs1)N1Cc2ccccc2C1=O	-9%	8%	-14%	50µM*	-23%	8%
SMILES	BAZ2B block	HP1b binding inh	PLK1 PBD block	G9a inh	JMJD2A Tudor inh	12-LOX inh
O=C(CCc1c[nH]c2ccccc12)Nc1cccc(Cl)c1F	x	x	x	x	x	-2%
O=[N+]([O-])c1ccc2ncnc(Nc3ccc4c(c3)OCCO4)c2c1	-24%	4%	-11%	-38%[12.7 µM]	-16%	0%
C=C1N(C)c2cc([N+](=O)[O-])c(N)cc2C1(C)C	45µM*	u	u	32µM*	u	u
CCOc1ccc(NS(=O)(=O)c2cc(NC(=O)CCS(=O)(=O)c3ccc(C)cc3)ccc2OC)cc1	-8%	10%	2%	-2%[59 µM]	-22%	-17%
CC1CCN(C(=O)C(C)NCc2ccc(F)cc2)CC1 (configuration not stated)	50µM*	20%	17µM*	7.1µM*	10µM*	u
Cc1cc(C)c2nc(NNC(=O)c3cc(-c4cccs4)nc4ccccc34)sc2c1	u	36%	-9%	32µM*	u	-12%
Cn1cccc1/C=N/N1CCN(Cc2ccc(Cl)cc2)CC1	32µM*	40µM*	-11%	40µM*	50µM*	u
COc1ccc(C2SCc3cc(C)c(C)cc3CS2)cc1	x	x	x	x	x	0%
CS(=O)(=O)Nc1ccc2c(c1)nc1n2CCOC1	7%	45%	0%	2%	-9%	-24%
CSc1nnc(Cn2c(=O)sc3ccccc32)n1CCc1ccccc1	-3%	4%	21µM*	-18%	u	54%
COc1ccc(S(=O)(=O)Nc2cccc3ccccc23)cc1	x	22%	x	x	-23%	x
Cc1cc(C(=O)N/N=C/c2cc(Br)c(Br)o2)n[nH]1	-26%	-2%	-23%	10µM*	u	3%
Cc1cc(Cl)c(OCCN2C(=O)NC(C)(C)C2=O)c(Br)c1	1%	30%	0%	-1%	9%	0%
NC(=O)c1ccc(-c2nnn(CC(O)COCc3ccc(Cl)cc3)n2)cc1 (configuration not stated)	x	x	x	x	x	16%
O=C(O)/C(=C\C(=O)c1ccccc1)Nc1ccccc1	79µM*	x	x	20µM*	x	x

Assay outcomes as filed in PubChem BioAssay.
